Source: PubChem (National Center for Advancing Translational Sciences (NCATS))
Giardia FBPA inh: Giardia lamblia aldolase inhibition | A8B2U2 | purified Giardia FBPA | Potency, µM (titrated, usually from 59.6 µM), for the others: at the top dose activity, negative = inhibition, actives largely listed as inhibitors | actives 0.71% (n = 290,000); note: potency is the fitted concentration of half-maximal effect; % is set by controls: 0 for no effect and ±100 for the full control effect; nearly all actives have a fitted effect of over 55% in size
Target sequence (A8B2U2 whole entry, looked up): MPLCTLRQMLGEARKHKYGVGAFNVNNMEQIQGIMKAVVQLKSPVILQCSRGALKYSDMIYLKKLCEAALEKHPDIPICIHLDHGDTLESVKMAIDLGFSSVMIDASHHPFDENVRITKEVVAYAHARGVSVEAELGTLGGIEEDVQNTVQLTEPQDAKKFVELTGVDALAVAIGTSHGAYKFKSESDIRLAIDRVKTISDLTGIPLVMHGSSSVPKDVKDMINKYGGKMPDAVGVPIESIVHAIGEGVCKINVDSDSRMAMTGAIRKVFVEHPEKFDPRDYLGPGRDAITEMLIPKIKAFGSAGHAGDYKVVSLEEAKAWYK
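Giardia FBPA (40 nM reagent) was preincubated 10 min at RT with compound (up to 57.5 uM final), then substrate plus GAPDH/TPI/NAD/arsenate coupling system with diaphorase/resazurin was added; resorufin fluorescence (525/598 nm) was read after 20 min.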
LmPK inhibitor: LmPK (Leishmania mexicana) enzyme inhibition; purified LmPK, Kinase-Glo ATP luminescence, 1 h; Potency, µM (highest dose often 57.5 µM), for inactives: top-dose activity change, negative = inhibition, most hits filed as inhibitors; actives 0.37% (n = 290,000); note: potency is the fitted concentration of half-maximal effect; % is set by controls: 0 for no effect and ±100 for the full control effect
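qHTS format; LmPK 0.1 nM; substrates PEP 0.5 mM and ADP 0.1 mM. One-hour room-temperature incubation, then coupled luciferase luminescence; 0.5 nM enzyme wells mark activation.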
Shiga inhibitor: Shiga toxin inhibition; Vero cells, Shiga toxin protein synthesis inhibition reporter; actives 9.2% (n = 290,000); inhibition, % at 38.7 µM; AID 2315; in the data active = inhibition mostly above about 28%, no sharp cut-off; inactive = mostly below about 43%; note: 0% is about no effect
NS1 inh: inhibitors of influenza NS1 protein function. actives 0.4% (n = 270,000). Potency, µM (top dose mostly 46.1 µM), without a hit: at the highest dose activity, positive = more growth. AID 2326; calls by dose curve; note: potency is the fitted concentration of half-maximal effect; actives are rising curves; nearly all actives have a fitted effect of over 50% in size
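S. cerevisiae expressing influenza A NS1, grown in glucose, washed, then diluted 1:100 into pH 6.0 -URA galactose medium with 23 nl compound. Growth recovery read as OD600; NS1-free strain serves as control.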
Cycloheximide cs: counter-screen hit for Shiga toxin inhibitors, cycloheximide | cell reporter, cycloheximide protein synthesis inhibition counterscreen | max response, % | actives 12% (n = 300,000) | AID 2314; in the data active = max response mostly above about 13%, no sharp cut-off; inactive = mostly below about 14%; note: read at 38.3 µM for the half of the compounds with a filed dose; 0% is about no effect
Starred values were filed as active, the others as inactive; i = inactive; ? = inconclusive; · = not tested or not shown; [ ] = dose if it differs, or a comment. Sampled rows, rich in hits. Any-hit rate of the full collection: about 14%. Unless noted, calls come from the whole dose curve; as a rule, active = well fitted curve in the direction sought with a large enough effect; inconclusive = small, poorly fitted or top-dose-only effect, or another doubt; inactive = no such curve, though single readings can be large; an effect the other way counts as inactive or inconclusive.

SMILES | Giardia FBPA inh | LmPK inhibitor | Shiga inhibitor | NS1 inh | Cycloheximide cs
Cc1ccc(COc2ccc(/C=N/O)cc2)cc1 | -2% | -9% | 87* | -18% | 43*
O=C(NNC(=O)c1cc2ccccc2o1)c1ccc(Cl)cc1 | 1% | 9% | -5 | -8% | 0
CCOc1ccccc1C(=O)Nc1cc(C(=O)NCCc2ccccc2)ccc1Cl | 7% | 2% | 7 | 20% | 7
CC(C)C(=O)Nc1cccc(NC(=S)NC(=O)c2cccs2)c1 | · | -3% | 75* | 12% | 33*
O=C(CCCc1ccccc1)Nc1cccc([N+](=O)[O-])c1 | -4% | -1% | · | -42% | 44*
Cc1nc2ccc(C(=O)OCc3nnc(-c4ccccc4)o3)cc2nc1C | -1% | -3% | -9 | -43% | 10*
Cc1c(C(N)=O)sc(N)c1C(=O)OC(C)C | 4% | -7% | 11 | 2% | 2
O=C(Cc1ccccc1)Nc1scc(-c2ccccc2)c1C(=O)N1CCOCC1 | -1% | 1% | 17 | -2% | 2
CCCNC(=S)N1CCN(c2nc(-c3cccc(OC)c3)cs2)CC1 | ? | -5% | 11 | -18% | 13*
COc1cccc(CN(C)C(=O)CNC(=O)c2ccc(-c3ccccc3)cc2)c1OC | -1% | 0% | -6 | -13% | 1
O=c1c(O)c(-c2cc(O)c(O)c(O)c2)oc2cc(O)ccc12 | ? | · | -4 | · | 7
COc1ccc(Oc2ncnc3sccc23)cc1 | 1% | -1% | 66* | · | 42*
O=C(CCc1nc(-c2ccccc2Cl)no1)NC1CCCCC1 | · | -11% | -6 | -4% | -3
C=CCNc1nc2ccccc2nc1NS(=O)(=O)c1ccc(OC)cc1 | -20% | 2% | -2 | -13% | -2
COc1ccccc1CCc1nnc(CCC(=O)N(C)Cc2cccc3cnccc23)o1 | 1% | -2% | 86* | -4% | 45*
NC(=S)N/N=C1\CC(c2ccc3c(c2)OCCO3)Oc2ccc(F)cc21 (stereo unspecified) | -6% | -3% | -11 | 1% | -4
COC(=O)C(Cc1ccccc1)NS(=O)(=O)c1cc(Br)ccc1Br (stereo unspecified) | 0% | · | -5 | · | 8
Cc1cccc(NC(=S)NNC(=O)c2csc(C)c2)c1 | 13% | -10% | 22* | -23% | 24*
CCC(C)NC(=O)Cn1nc(Cc2ccncc2)c2ccccc2c1=O (stereo unspecified) | 1% | 6% | 22 | -1% | 1
Cc1cc(C)cc(NC(=O)CCN2CCOCC2)c1 | 6% | 0% | -3 | 17% | -1
CCOc1ccccc1-c1nnc2n1N=C(c1cccc(OC)c1)CS2 | -16% | · | -10 | · | -6
Cc1oc(C(=O)Nc2ccc(O)cc2)cc1COc1ccccc1 | ? | -2% | 38* | -4% | 16*
CC1=CC(=Nc2c(C)n(C)n(-c3ccccc3)c2=O)C=CC1=O | 3.5µM* | ? | 12 | ? | 7
Cc1ccc(C(=O)CNc2ccccc2)cc1 | 6% | 0% | 47* | -47% | 34*
O=C(NCc1nnc(SCC(=O)N2CCN(c3ccccc3)CC2)o1)c1ccc(F)cc1 | -9% | 8% | 11 | 14% | 2
SMILES | Giardia FBPA inh | LmPK inhibitor | Shiga inhibitor | NS1 inh | Cycloheximide cs
O=C(NCc1ccco1)c1cc(-c2ccco2)on1 | 5% | -5% | 74* | -6% | 31*
CCOc1ccc(-n2ccc(=O)c(C(=O)O)n2)cc1 | 5% | -8% | -10 | 3% | -1
C=CCCC(=O)Nc1nc(C)c(-c2csc(Nc3ccc(Cl)cc3Cl)n2)s1 | 1% | -4% | 14 | 27% | 3
Cc1noc(/C=C/Nc2ccc(F)cc2F)c1[N+](=O)[O-] | 2% | -7% | 141* | · | 53*
CCCn1c(C)cc(C(=O)COc2ncnc3sccc23)c1C | -2% | -5% | 105* | -8% | 44*
Cc1ccc(Nc2c(-c3ccc(N4CCOCC4)cc3)nc3cnccn23)cc1 | -1% | 4% | 44 | 4% | 7.8*
Cc1cccc(C(=O)N2CCCC(c3nc(-c4ccc(C)o4)no3)C2)c1 (stereo unspecified) | -2% | 2% | 113* | -5% | 42*
